Measured values: PubChem BioAssay AID624304 (Sanford-Burnham Center for Chemical Genomics, 2012)
About 1,800 (0.5%) of roughly 360,000 compounds were called active.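 The calls were made as follows: active = interference check ratio from 0.5 to 1.5 plus GFP to RFP signal ratio inhibition reaching or exceeding a fixed threshold (cut at about 30% in these data, passing the limit was not always enough); inactive = the rest.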 The full list was thinned out, with actives kept by preference.

Assay: suppressors of acrylamide-induced Pgst-4::GFP reporter in worms, primary screen, SKN-1 inhibitor project, whole organism, uHTS, GFP/RFP fluorescence ratio, strain VP596 (AID 624304)
Conditions: C. elegans VP596 Pgst-4::GFP/RFP ratio, 24 h, at 21.8 µM, stronger effect = higher value

SMILES | inhibition
CC(=O)c1cccc(NC(=O)N2CCCC2C(=O)NCCc2ccccc2)c1 (stereo not drawn) | 23.5% (inactive)
CCOC(=O)c1c(C(C#N)C#N)cc(C)nc1C | -3.86% (inactive)
Cc1cccc(CN2CCN(Cc3cnn(-c4ccccc4F)c3)CC2CCO)n1 (stereo not drawn) | -14.6% (inactive)
CCC(C)(C)c1ccc(OCC(=O)N(C)C)c(C(C)(C)CC)c1 | 2.98% (inactive)
O=C(Oc1ccc(-c2nc(-c3ccccn3)no2)cc1)c1ccccc1 | 26.9% (inactive)
COC(=O)c1ccc(C2NC(=O)NC(C)=C2C(=O)N(C)C)cc1 (stereo not drawn) | 0.51% (inactive)
C=CCSc1nsc(NC(=O)Nc2cccc(C(C)=O)c2)n1 | 2.8% (inactive)
CC1CN(C(=O)CCC(=O)NCCCN2CCC(Cc3ccccc3)CC2)c2cc(Cl)ccc2O1 (stereo not drawn) | 14.9% (inactive)
Cc1nc2nc(C)c(CCC(=O)N3CCN(c4ccccc4)CC3)c(C)n2n1 | 35.7% (active)
COc1cccc(NC(=O)C2CCCN(c3ncnc4c3nc3n4CCCCC3)C2)c1 (stereo not drawn) | 35.4% (active)
O=C(CCCN1C(=O)/C(=C/c2cccs2)SC1=S)Nc1ccc(O)cc1 | 38.3% (active)
O=C(NCCc1nnc2ccc(SCC(=O)N3CCOCC3)nn12)c1ccccc1 | 9.19% (inactive)
CCC(=O)Nc1c(C)n[nH]c1C | -5.42% (inactive)
C[C@H](OC(=O)n1ccnc1)[C@@H]1O[C@@]2(C)CCC[C@@H]1O2 | 13.4% (inactive)
Fc1ccc(-c2ccc(CNCc3ccccn3)o2)cc1Cl | -1.67% (inactive)
CCC(Oc1ccccc1)C(=O)OCC(=O)Nc1c(C)nn(-c2ccccc2)c1C (stereo not drawn) | 15.9% (inactive)
C[C@H]1NS(=O)(=O)c2cc(Cl)ccc2O[C@@H]1c1ccccc1 | 12.8% (inactive)
CCCC1OC23CCCCC2C(C#N)(C#N)C1(C#N)C(=N)O3 (stereo not drawn) | 39.2% (active)
Cc1c(Cl)c([N+](=O)[O-])nn1CC(=O)NCCCN1CCOCC1 | 28.4% (inactive)
CCOC(=O)C1=C(CNC2CCCCC2)NC(=O)NC1c1cc(C)ccc1C (stereo not drawn) | -5.96% (inactive)
Cn1c(=NC(=O)C2CC2)sc2cc(F)cc(F)c21 | 38% (active)
Cc1ccc(OCCNC(=O)CNC(=O)c2ccc(C)c(C)c2)cc1 | 5.58% (inactive)
CCN1CCN(c2sc(S(C)(=O)=O)nc2S(=O)(=O)c2ccc(Cl)cc2)CC1 | -10.1% (inactive)
COc1ccc(C(=O)NC(C)Cn2nc(C)cc2C)cc1OC1CCN(C(C)=O)CC1 (stereo not drawn) | 8.35% (inactive)
COc1ccc(CCC(=O)OCC(=O)Nc2ccc(C)c(S(=O)(=O)N(C)C)c2)cc1 | -9.73% (inactive)

SMILES | inhibition
OC(c1ccc(Cl)c(F)c1)c1ncc(-c2ccccc2Cl)[nH]1 (stereo not drawn) | 20.6% (inactive)
CCCOc1ccc(-c2c(C(=O)N/N=C/c3ccco3)nnn2-c2nonc2N)cc1 | 3.6% (inactive)
Cc1cc(C(C)(C)C)oc1C(=O)N(CC(=O)NC1CCCC1)Cc1ccc(Cl)cc1 | 6.57% (inactive)
Cc1cc(C)c2nc(-c3cccnc3)cc(C(=O)Nc3ccc(S(=O)(=O)Nc4onc(C)c4C)cc3)c2c1 | 0.27% (inactive)
CC1Cc2ccccc2N1C(=O)CSc1nnc(C2CC2)n1C (stereo not drawn) | 8.36% (inactive)
FC(F)(F)c1ccc(-c2cccc3c2C2CC3CCN2Cc2ccccc2)cc1 (stereo not drawn) | 7.81% (inactive)
CCc1ccc(OCC(=O)OCC(=O)c2c(N)n(C)c(=O)n(C)c2=O)cc1 | -10% (inactive)
CNS(=O)(=O)c1ccc2c(c1)[nH]c(=S)n2C | 45.2% (active)
OC(c1nnc(-c2ccccc2)o1)c1cccs1 (stereo not drawn) | -9.63% (inactive)
COc1ccc2nc(-c3ccccn3)ccc2c1 | 18.4% (inactive)
O=C(CCc1ccc(S(=O)(=O)NC2CCCCC2)cc1)NCc1ccccc1 | 3.92% (inactive)
CCS(=O)(=O)c1ccc(-c2cccc(NC(=O)c3ccc(Br)o3)c2)nn1 | 19.3% (inactive)
CC(C)C1CCN(C(=O)C2CCC(=O)N(C3CCCCCC3)C2)CC1 (stereo not drawn) | -2.6% (inactive)
Fc1ccc(N2N=C(c3cccs3)CC2c2ccco2)c(F)c1 (stereo not drawn) | 12.6% (inactive)
CC1CCN(c2ccc([N+](=O)[O-])c(SCCO)c2)CC1 | 13.8% (inactive)
COc1ccc(CNC(=O)c2ccc(Br)s2)cc1OC | -0.0485% (inactive)
COc1ccc(-c2nc(CS(=O)CC(=O)NCc3ccccn3)c(C)o2)cc1 (stereo not drawn) | 37.6% (active)
CCCCCCCC(=O)OC(CN1CCCCCC1)CN1CCCC1=O (stereo not drawn) | 0.0276% (inactive)
CC1Cc2ccccc2N1C(=O)CSc1nc2ccccc2o1 (stereo not drawn) | 30.1% (active)
O=C(COC(=O)/C=C/c1cccs1)NC1CCCCC1 | 4.24% (inactive)
Cc1cccc(NS(=O)(=O)c2ccc(C(=O)NCC(C)(C)N3CCOCC3)cc2)c1C | -5.62% (inactive)
CC(Oc1ccc(Cl)cc1)C(=O)Nc1ncccn1 (stereo not drawn) | 11.8% (inactive)
O=C(CCS(=O)(=O)c1cccc2nsnc12)N1CCN(c2ccccc2F)CC1 | 47.3% (active)
CCOC(=O)C1CCCN(C(=O)COc2ccc(N(C)S(=O)(=O)c3ccc(C)cc3)cc2)C1 (stereo not drawn) | -2.11% (inactive)
NS(=O)(=O)c1cccc(NC(=O)COC(=O)/C=C/c2ccco2)c1 | 0.905% (inactive)

SMILES | inhibition
Cc1cccc(C(=O)Nc2ccc(C(=O)/C=C/c3cccs3)cc2)c1 | 46.6% (active)
CSCCNCc1cn(-c2ccc(F)cc2F)nc1-c1ccccc1C | -14.2% (inactive)
Cc1ccc(NC(=O)Cc2nc(COC(=O)C(C)NS(=O)(=O)c3ccc(C)cc3)cs2)cc1 (stereo not drawn) | -10% (inactive)
COc1cccc(OC)c1C(=O)Nc1ccc(Cc2ccncc2)cc1 | -3.1% (inactive)
CCn1c(=S)[nH]c2cc(S(=O)(=O)N3CCOCC3)ccc21 | -5.66% (inactive)
CC(=O)N(CN1C(=O)C2C3C=CC(C3)C2C1=O)c1cccc(Cl)c1 (stereo not drawn) | 16.7% (inactive)
COc1ccc(NC(=O)C(CC(C)C)NC(=O)C2CCC(C)CC2)cc1 (stereo not drawn) | -11.6% (inactive)
N#CC(=C1CCCC1)c1nc(-c2ccc(Cl)cc2)cs1 | -17.2% (inactive)
O=C(/C=C/c1ccco1)NC(=S)N1CCCCC1 | 11.9% (inactive)
Cc1c(C2=CCN(S(=O)(=O)c3ccc(Cl)cc3)CC2)c2ccccc2n1C | 40.5% (active)
O=C(Nc1ccc(Oc2ccccc2)cc1)c1ccco1 | 38.8% (active)
CCCCNC(=O)C1(O)c2ccccc2NC(=O)N1c1ccc(Cl)cc1 (stereo not drawn) | 19.1% (inactive)
O=C(Nc1nn(Cc2ccccc2F)cc1Br)c1cccs1 | 6.46% (inactive)
COCCNC(=O)CN(C(=O)CCC(=O)Nc1cc(C)on1)c1ccc(C)cc1C | -14.7% (inactive)
CCCN(CCC)c1ccc(C(O)c2nnc(-c3ccccc3)o2)cc1 (stereo not drawn) | 5.96% (inactive)
COc1ccnc2c1c(=O)n(Cc1cccc(F)c1)c(=O)n2C | 13.9% (inactive)
CC(=O)NC1CC2CCCC(C1)N2CC(=O)Nc1ccccc1 (stereo not drawn) | -18.6% (inactive)
Cc1nc2ncnn2c(C)c1CCC(=O)N1CCN(C(=O)c2ccco2)CC1 | -8.68% (inactive)
CCCNC(=O)C1(C)CCN(C(=O)c2ccccc2OC(F)(F)F)C1 (stereo not drawn) | -0.325% (inactive)
Cc1cc(NC(=O)CCN2CCN(Cc3ccccc3)CC2)ccc1Br | 1.51% (inactive)
COc1ccccc1-c1nnc(-c2ccc(F)cc2)o1 | 45% (active)
Cc1nccn1-c1ccc(NC(=O)[C@H]2O[C@@H](n3ccc(=O)[nH]c3=O)[C@H](O)[C@@H]2O)cc1 | 1.64% (inactive)
C=CCNc1nc(Nc2ccc(Cl)cc2)nc(OC)n1 | 13.7% (inactive)
Cc1ccoc1C(=O)Nc1cccc(Oc2ccccc2)c1 | -23.9% (inactive)
Cc1nonc1C1CCCN1Cc1nc(-c2ccc(F)cc2F)oc1C (stereo not drawn) | 10% (inactive)

SMILES | inhibition
O=C(Nc1ccc(-n2cccn2)cc1)C1CCN(Cc2ccsc2)CC1 | -1.22% (inactive)
CCCCN1CC(C)(C)[C@H](CC(=O)Nc2ccc(Br)cc2)C1=O | 13% (inactive)
COc1cccc(CNc2nc(NCc3ccccc3OC)nc3ccsc23)c1 | 43.2% (active)
CC(C)C(=O)Nc1c(C(=O)c2ccc(F)cc2)oc2ccccc12 | 19.7% (inactive)
COc1ccc(CCc2nc(-c3cccs3)no2)cc1 | -7.8% (inactive)
CCC(C)NC(=O)c1ccccc1NC(=O)c1ccccc1N(C)S(C)(=O)=O (stereo not drawn) | -2.01% (inactive)
CC(CCc1ccccc1)NC(=O)COC(=O)c1ccc(F)cc1 (stereo not drawn) | 3.96% (inactive)
CCCCC(CC)C(=O)Nc1ccc(Cl)cn1 (stereo not drawn) | -11.4% (inactive)
Cc1cc(C)c2cc(C#N)c(N3CCNCC3)nc2c1 | 5.2% (inactive)
CCC1CCCCN1C(=O)CSc1nc2c(c(=O)n(C)c(=O)n2C)n1C (stereo not drawn) | 10.5% (inactive)
CC(=O)c1ccc(N2CCN(C(=O)CCNC(=O)Cn3ccc4ccccc4c3=O)CC2)cc1 | -6.32% (inactive)
C=C(C)c1cccc(C(C)(C)NC(=O)NC2CCCC2)c1 | -1.51% (inactive)
Cc1cc(C)c2c(-n3cccc3)c(NC(=O)OCc3ccccc3)sc2n1 | 39.1% (active)
N=c1c2c(-c3ccccc3)c(-c3ccccc3)n(Cc3ccccc3)c2ncn1CCCO | 36.6% (active)
O=C(CSc1c2c(nc3ccc(Cl)cc13)CCCC2)NCc1ccco1 | 82.7% (active)
O=C(NCCc1ccccc1)C1CCC(Cn2c(=O)c3ccccc3n(Cc3cccnc3)c2=O)CC1 (stereo not drawn) | 2.01% (inactive)
COCCNC(=O)CCCN1C(=O)c2ccccc2Sc2ncccc21 | 4.78% (inactive)
CC(=O)c1c(C)n([O-])c2ccccc2[n+]1=O | 36.9% (active)
O=C(Nc1ccc(Cl)c(Cl)c1)N1CC=C(c2ccccc2)CC1 | 13.1% (inactive)
O=C(O)c1cccc2c1C(=O)N(C1CCCC1)C2 | -4.43% (inactive)
CCc1nc2c(OCC(=O)C(C)(C)C)cccn2c1N(C)C(=O)c1ccccc1F | 15.8% (inactive)
CC(=O)N1CCN(c2ccccc2NC(=S)NC(=O)c2cc3ccccc3o2)CC1 | 6.86% (inactive)
N#CC1(Nc2ccc3c4c(cccc24)CC3)CCCCC1 | 8.67% (inactive)
